LASV entry inh = inhibitors of Lassa virus binding or cell entry | Lassa virus pseudotype entry inhibition, cell reporter | Potency, µM (titrated, usually from 37.9 µM), for inactives: top-dose activity change, negative = inhibition, usual class: inhibitors | 300,000 tested, 1.2% active; calls by dose curve; tested in HEK293 cells; also: potency is read from the fitted curve at half-maximal effect; % is scaled to controls: 0 for no effect and ±100 for the full control effect; nearly all actives have a fitted effect of over 50% in size
CHX counter = affects cycloheximide protein synthesis inhibition readout, counter-screen | max response, % | AID 2314 | 300,000 tested, 12% active | cell reporter, cycloheximide protein synthesis inhibition counterscreen; in the data active = max response mostly above about 13%, no sharp cut-off; inactive = mostly below about 14%; also: read at 38.3 µM for the half of the compounds with a filed dose; 0% is about no effect
MARV entry inh = Marburg virus entry inhibition; Marburg virus pseudotyped entry inhibition, cell reporter; Potency, µM (doses to about 37.8 µM), inactives show at the top dose activity change, negative = inhibition, actives largely listed as inhibitors; 300,000 tested, 1.8% active; calls by dose curve; tested in HEK293 cells; also: potency is read from the fitted curve at half-maximal effect; % is scaled to controls: 0 for no effect and ±100 for the full control effect
Shiga toxin inh = inhibitors of Shiga toxin in Vero cells | AID 2315 | 290,000 tested, 9.2% active | Vero cells, Shiga toxin protein synthesis inhibition reporter | inhibition, % at 38.7 µM; in the data active = inhibition mostly above about 28%, no sharp cut-off; inactive = mostly below about 43%; also: 0% is about no effect
Numbers without * were called inactive; ? = inconclusive; nt = not tested or not shown; + = active, no number; ! = repeats disagree; [ ] = remark or other dose. Most compounds without a hit are left out; they make up all but 12% or so of the library.

SMILES	LASV entry inh	CHX counter	MARV entry inh	Shiga toxin inh
N#Cc1c(/N=C\c2ccc(O)c([N+](=O)[O-])c2)sc2c1CCCC2	nt	43.7*	nt	44.7
COc1ccc(S(=O)(=O)n2oc(=O)cc2-c2ccccc2)cc1	7.2%	7.9	12.1%	17.9
Cc1ccc(Cn2c(CNS(=O)(=O)c3c(C)cc(C)cc3C)nc3cccnc32)cc1	4.8%[46.1 µM]	nt	nt	nt
COc1ccc(NC(=O)c2ccc([N+](=O)[O-])s2)c([N+](=O)[O-])c1	nt	24.9	nt	46.1*
Cc1nc2nc(NC(=O)c3ccco3)[nH]n2c(=O)c1C	nt	-11.0	nt	-14.7
CC(CC(=O)c1ccc(F)cc1)N1CCN(c2ccccc2)CC1 (configuration not stated)	-1.4%[46.1 µM]	nt	-0.8%	nt
COc1ccc(N2CCN(C(=O)c3cc(S(=O)(=O)N4CCCCCC4)ccc3OC)CC2)cc1	-21.4%	nt	-8.4%	nt
Cc1cc(N/N=C/c2ccc(F)cc2)nc(NCc2ccccc2)n1	?	22.4*	?	45.8*
Cc1ccccc1C(=O)Nc1ccc(Br)c(C)n1	21.2%	48.9*	?	80.6*
COc1ccc(NC(=O)C/C(C)=N/NC(=O)c2ccncc2)c([N+](=O)[O-])c1	6.3%[46.1 µM]	-3.4	?	-8.4
Cc1ccsc1CN(C(=O)c1oc2ccc(F)cc2c1C)C1CCS(=O)(=O)C1 (configuration not stated)	?	nt	-12.0%[46.1 µM]	nt
COc1ccc(N2CC(C)Cn3c2nc2c3c(=O)[nH]c(=O)n2C)cc1 (configuration not stated)	-6.2%	-4.9	-11.2%	-4.5
COC(=O)c1sccc1NC(=O)COc1ccc(Cl)cc1Cl	17.6%	9.4	?	12.1
CC(=O)CN1Cc2ccccc2/C1=N\C(=O)Nc1ccccc1	15.3%	16.1*	15.6%	11.3
Cn1c(N/N=C/c2cccs2)cc(=O)n(C)c1=O	14.0%	20.9*	-5.5%	22.0
Oc1ccc(-c2csc(-c3c[nH]c4ccccc34)n2)c(O)c1	?	70.0*	?	60.0*
O=[N+]([O-])c1cccc2ccc(/C=C/c3ccc(F)cc3)nc12	15.7%	131.5*	1.2%	94.7*
O=C(O)COc1ccc(/C=C/C(=O)c2ccc3ccccc3c2)cc1	?	14.1	22.2%[46.1 µM]	19.6
CC(C)(C)NC(=O)Nc1ccc2nccnc2c1	-0.1%	29.4*	-5.1%	87.6*
Cc1ccc2c(CN3CC(C)CC(C)C3)cc(=O)oc2c1 (configuration not stated)	-17.4%	-3.2	-18.8%	-4.0
COc1cccc(/C=C/c2nc3c(cnn3-c3ccccc3)c(=O)[nH]2)c1	nt	15.0*	nt	37.1
COc1ccccc1OCC(=O)Nc1cccc(-c2nnc(-c3ccco3)o2)c1	?	35.6*	6.31µM*	81.9*
Cc1ccc(-c2nc3cc(C)ccc3o2)cc1	14.1µM*	33.3*	?	117.8*
CC(=O)c1ccccc1C(=O)N1CCCC(CNC(=O)c2ccccc2Cl)C1 (configuration not stated)	nt	27.3*	nt	31.8
O=S(=O)(Cc1ccc(Cl)cc1)c1ccccc1-c1nnc(-c2ccccc2)o1	?	7.2	-5.6%	4.8
SMILES	LASV entry inh	CHX counter	MARV entry inh	Shiga toxin inh
CCN(CCO)c1nc(NCc2ccccc2)c2cnn(C)c2n1	nt	-3.6	nt	-4.9
O=C(NCCCCN1CCOCC1)c1cc2ccccc2o1	nt	4.5	nt	-21.0
O=C(NNC(=O)c1cc(Br)ccc1O)c1csc(N2CCOCC2)n1	1.4%	nt	?	nt
Cc1cc(C(=O)NC2CCCc3c2cnn3-c2cccc(C)c2C)no1 (configuration not stated)	?	26.8*	?	46.2*
COc1cc(C(=O)N/N=C(\C)Cn2nc([N+](=O)[O-])cc2C)ccc1O	-2.4%	-3.5	?	-1.8
Cc1c(Cl)cccc1NC(=O)NCCOCCn1c(=O)oc2ccccc21	7.1%[46.1 µM]	nt	-5.3%[46.1 µM]	nt
CC(=O)N/C(=N/c1nc(C)cc(C)n1)Nc1cccc(C)c1C	21.1%	-4.3	15.4%	14.1
COC(=O)c1cc2oc(C)cc2n1Cc1ccccc1Cl	nt	nt	-12.3%[46.1 µM]	nt
COc1ccc(C(=O)COC(=O)c2n[nH]c3ccccc23)c(OC)c1	-6.8%	nt	2.2%	nt
COCCNC(=S)NNC(=O)CSCc1ccc(Cl)cc1Cl	?	-2.7	?	42.6*
Oc1ccccc1Oc1c(F)c(F)nc(N2CCCC2)c1F	4.61µM*	-2.9	?	-2.6
CCOC(=O)N/N=C\C=C\c1ccc2c(c1)OCO2	?	35.2*	?	58.1
CCOc1cc(/C=N/O)ccc1OCc1ccc(F)cc1	4.7%	10.4	?	65.2*
COC(=O)c1cnn(-c2ccc(C)c(C)c2)c1-n1cccc1	2.0%	20.2*	9.3%	28.8

Source: PubChem
